Phagocyt inh = blocks phagocytosis by macrophages. J774A.1 macrophage IgG-bead phagocytosis, imaging. inhibition, % at 5 µM. 110,000 tested, 0.07% active;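 active = inhibition above the mean of the plate negative controls plus 5 SD, cut at about 13% in these data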;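 also: phagocytic index as fraction of beads internalized from green versus red external bead signal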
TNFa cytotox = HUVEC cytotoxicity counter-screen, TNF alpha stimulated. HUVEC TNFalpha-stimulated, Hoechst cell count, imaging. cell count reduction, % at 2 µM. 93,000 tested, 0.17% active. AID 848;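 active = cell count reduction exceeding the screen mean by over 5 SD, scaled to untreated wells per plate, cut at about 78% in these data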;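 also: cells counted after 24 h of TNF alpha exposure following the 1 h pretreatment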
IL1B NFkB inh = blocks IL-1B driven NFkB nuclear translocation in HUVEC cells; HUVEC IL-1B NFkB p65 nuclear translocation imaging; inhibition, % at 2 µM; 94,000 tested, 0.43% active; AID 796;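 active = inhibition above about 30% together with a positive call from visual inspection of the well image, limit read from the data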;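 also: nuclear over cytoplasmic p65 intensity ratio measured by imaging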
IL1B NFkB pot = enhances IL-1B driven NFkB nuclear translocation. HUVEC IL-1B NFkB p65 nuclear translocation imaging. activation, % at 2 µM. 94,000 tested, 0.3% active;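 active = activation above 40%, about the mean plus 3 SD, also judged a hit on visual image review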;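 also: percent activation is computed from the nuclear over cytoplasmic p65 intensity ratio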
IL1B cytotox = HUVEC cytotoxicity counter-screen, IL-1B stimulated; HUVEC cell count loss, Hoechst imaging; cell count reduction, % at 2 µM; 94,000 tested, 0.41% active;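 active = cell count reduction more than 3 SD above the screen-wide mean, cut at about 70% in these data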
VCAM1 TNFa inh = reduces TNF alpha induced VCAM1 expression in HUVEC. HUVEC TNFa-induced VCAM-1 immunofluorescence, high-content imaging. inhibition, % at 2 µM. 95,000 tested, 0.48% active. AID 802;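 active = inhibition above the batch mean plus 3 SD, with images confirmed as a hit by eye, cut at about 37% in these data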
Hits are given with their value; – = inactive; ? = inconclusive; · = not tested or not shown; ! = not confirmed by another sample; [ ] = dose if it differs, or a comment. Rows were chosen to be rich in hits. Some 1.2% of all compounds tested hit in one or more screens of this group.

SMILES	Phagocyt inh	TNFa cytotox	IL1B NFkB inh	IL1B NFkB pot	IL1B cytotox	VCAM1 TNFa inh
CCOC(=O)Cc1csc(NC(=S)NC(=O)c2ccccc2C)n1	·	–	50	–	–	–
COc1ccc(N(CC(=O)Nc2ccc(S(=O)(=O)N3CCOCC3)cc2)S(=O)(=O)c2ccccc2)cc1	–	–	–	–	–	–
C=CCn1c(SCc2c(C)noc2C)nc2cc(C(=O)O)ccc2c1=O	·	·	–	–	–	·
Cc1ccc(NC(=O)c2cc(NC(=O)CCC(=O)O)ccc2N2CCCCC2)cc1	–	–	–	–	92	–
CCN(CC)CCSc1nc(O)c(C(C)C)c(=O)[nH]1	–	–	–	–	–	–
COc1ccccc1-n1c(SCC(=O)Nc2cccc3ccccc23)nc(O)cc1=O	190	–	–	–	–	–
O=C(Nc1ccc2c(c1)OCO2)NC1CCN(Cc2ccccc2)CC1	27.6[artifact]	–	–	–	–	–
CCOc1cc(N2CCOCC2)c(OCC)cc1NC(=O)c1ccc(OCc2c(C)noc2C)c(OC)c1	–	·	·	·	·	·
COc1ccc(N2CCN(C(=O)CSc3nnc4c(C)cc5c(C)cc(C)cc5n34)CC2)cc1	–	–	–	–	–	–
NS(=O)(=O)c1ccc(CCNC(=S)Nc2ccccc2)cc1	–	·	·	·	·	·
COC(=O)Nc1nnc(SCc2ccc(C)cc2)s1	·	–	–	–	–	–
Nn1c(SCC(=O)NC2CCCc3ccccc32)nnc1-c1ccc(Cl)cc1Cl (stereo not drawn)	–	·	·	·	·	·
Cc1cc(Cl)cc(Br)c1OCCNCC(C)O (stereo not drawn)	174	–	–	–	–	–
CCOc1ccc(/C(O)=C2/C(=O)C(=O)N(c3nc(C)c(C)s3)C2c2ccco2)cc1 (stereo not drawn)	–	–	46	–	–	–
COc1ccc2nc(C)cc(SCC(=O)O)c2c1	–	–	40!	–	–	–
CCC(C)NS(=O)(=O)c1ccc(OCC(=O)NCc2cccnc2)cc1 (stereo not drawn)	–	–	98	–	80	–
O=C(O)C1C(C(=O)Nc2ccc(Cl)cc2)C2C=CC1C21CC1 (stereo not drawn)	–	–	–	–	76	–
Cc1ccccc1Cn1nc(C)c(NC(=O)c2cc3n(n2)C(C(F)F)CC(C(F)F)N3)c1C (stereo not drawn)	–	–	96	–	78	–
CC(Sc1nnc(-c2ccccc2Br)n1-c1cccc(C(F)(F)F)c1)C(N)=O (stereo not drawn)	–	·	·	·	·	·
N#Cc1ccc(CSc2nnc(-c3cnccn3)o2)cc1	–	–	–	–	–	–
CC(C)NC(=O)c1nc2ccccc2s1	–	–	–	–	74	–
COc1ccc(C2CC(c3cccs3)=NN2S(=O)(=O)c2ccc(C)cc2)cc1 (stereo not drawn)	·	·	–	–	–	·
O=C(COC(=O)c1ccncc1)Nc1cc(Cl)ccc1Cl	–	–	–	–	–	–
Cc1ccc(-n2nnc3c(SCC(=O)N4CCN(c5ccccc5)CC4)ncnc32)cc1	·	–	–	–	–	92.2
Cn1c(COc2ccc3ccccc3c2)nnc1SCC(N)=O	–	–	–	–	–	–
SMILES	Phagocyt inh	TNFa cytotox	IL1B NFkB inh	IL1B NFkB pot	IL1B cytotox	VCAM1 TNFa inh
Cc1ccc2nc(NC(=O)CNS(=O)(=O)c3ccc(Br)s3)sc2c1	–	–	–	–	–	–
O=C(N/N=C/C(Br)=C/c1ccccc1)c1n[nH]c2c1CCC2	–	–	40	–	–	91
CCCCNC(=S)Nc1ccccc1F	–	–	–	–	90	–
COc1ccc(NC(=O)C2CCN(S(C)(=O)=O)CC2)cc1	–	–	42	–	–	–
CCC(CC)n1[nH]c(=O)c2c(C)cc(C)nc21	–	81	–	–	–	–
CCSc1nc2ccccc2n1C(=O)/C=C\c1ccc(OC)c(OC)c1	·	–	90	–	–	94
COc1ccc(N2CCN(C(=O)CSc3nnc4c(C)cc5cc(C)ccc5n34)CC2)cc1	–	–	–	–	92.5	–
CCOC(=O)Cc1csc(NC(=S)NC(=O)c2ccc(F)cc2)n1	–	–	–	–	–	–
CC1=NN(C(=O)c2cccc(Cn3nc(C)c([N+](=O)[O-])c3C)c2)C(O)(C(F)(F)F)C1 (stereo not drawn)	–	–	–	–	–	–
Cc1ccc(S(=O)(=O)Nc2cc(C(=O)NCCN(C)C)ccc2N2CCCCC2)cc1	–	–	–	–	–	–
O=C(Nc1nnc(SCC(=O)N2CCOCC2)s1)c1ccccc1Cl	36.8[artifact]	·	·	·	·	·
CC(Sc1nc(N)cc(=O)[nH]1)C(=O)NC1CCCCC1 (stereo not drawn)	–	–	–	–	–	93.5
Cc1cccnc1N(C(=O)Nc1cccc(Cl)c1)C1=NCC(C)(C)S1	–	·	·	·	·	·
CCOC(=O)C1C(=O)Nc2nc(C)nn2C1c1ccccc1 (stereo not drawn)	–	–	–	83.6	–	–
N#CC1=C(SCc2ccccc2)NC2=C(C(=O)CCC2)C1c1ccc2c(c1)OCO2 (stereo not drawn)	–	–	–	–	–	–
CCOC(=O)c1ccc(Nc2nc(C(=O)OCC)nc3ccccc23)cc1	·	–	–	–	84	–
C=CCn1c(SCc2ccc(C#N)cc2)nnc1-c1ccc(C)cc1	–	–	–	–	–	–
CNc1nc(C(=O)O)nc(N2CCOCC2)n1	·	·	–	?	–	·
CC(C)Oc1ccccc1/C=N/Nc1ccccc1[N+](=O)[O-]	–	·	·	·	·	·
CC(=O)Nc1ccc(Nc2nc(C)c([N+](=O)[O-])c(Nc3ccc(NC(C)=O)cc3)n2)cc1	–	·	·	·	·	·
CCCC1=NN(c2ccc([N+](=O)[O-])cc2)C(=O)/C1=C\N(C)C	–	·	·	·	·	·
CCSc1nc2ccccc2n1CC(N)=O	·	–	–	–	–	–
O=C(Cn1nc(-c2ccccc2)ccc1=O)NCC1COCCO1 (stereo not drawn)	·	–	98	–	89	–
COc1ccc(C)cc1S(=O)(=O)Nc1cccc(SC)c1	–	–	–	–	–	51.2
COc1cccc(NS(=O)(=O)c2cc(C)ccc2OC)c1	–	–	–	–	–	–
SMILES	Phagocyt inh	TNFa cytotox	IL1B NFkB inh	IL1B NFkB pot	IL1B cytotox	VCAM1 TNFa inh
CC1(c2ccc3ccccc3c2)NC(=O)N(CC(=O)Nc2cccc(S(=O)(=O)N3CCOCC3)c2)C1=O (stereo not drawn)	–	·	·	·	·	·
C1CCC(c2nn3c(-c4n[nH]c5c4CCC5)nnc3s2)CC1	–	–	–	–	–	–
Cc1ccc(S(=O)(=O)Nc2ccc(=O)n(Cc3ccc(Cl)c(Cl)c3)c2)cc1	·	–	–	–	–	–
COc1cc(C(=O)N2CCN(c3cc(Cl)ccc3Cl)CC2)cc(OC)c1OC	–	–	–	–	–	58
Cc1cc(OCC(=O)O/N=C(\N)c2ccccc2)ccc1Br	–	·	·	·	·	·
O=C(O)C1C2C=CC(O2)C1C(=O)Nc1ccc(S(=O)(=O)N2CCc3ccccc32)cc1 (stereo not drawn)	–	–	49	–	–	–
Cc1cc2ccccc2n1CCNC(=O)c1cccs1	–	–	59	–	–	–
Cc1ccc2nc(NC(=O)CN(C)S(=O)(=O)c3ccc(Br)s3)sc2c1	–	–	38	–	–	–
Cc1ccc(S(=O)(=O)N2CCOCC2)cc1C(=O)O	–	·	·	·	·	·
CC(NC(=O)NC(N)=O)(C(F)(F)F)C(F)(F)F	·	–	–	41	–	–
Cc1c(C(=O)NCc2ccco2)oc2ccc(S(=O)(=O)N3CCC4(CC3)OCCO4)cc12	·	–	32	–	–	–
